{"source": "the supplement of paper PMC6555819", "assay_in_all_cases": "PBM binding z-score (relative to random genomic background probes); higher = stronger binding; sequences stand for … in GC…GCGATTGACAGCGTAGAATGAAGG", "key": {"[1]": {"test_system": "RARb homodimer (NR concentration 270 nM)", "method_in_brief": "(§1)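 Custom Agilent 4×180K protein-binding microarrays carried double-stranded probes. Their 34-nt variable regions held direct-repeat seeds, single-nucleotide variants, half-site ablations and random human genomic background sequences. Arrays were incubated 1 h with ligand-free nuclear receptor dimers in PBS pH 7.4, 2% milk, 0.02% Triton X-100, 1 mM DTT, 0.2 mg/mL BSA and 0.4 mg/ml salmon testes DNA. Antibodies against each partner (one per run) detected binding, and scanned fluorescence was regression-normalized. Binding z-scores use random background probes as reference.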"}, "[2]": {"test_system": "RARg:RXRa (NR concentration 270 nM, RXRa partner concentration 90 nM)", "method_in_brief": "as §1"}, "[3]": {"test_system": "RARg homodimer (NR concentration 270 nM)", "method_in_brief": "as §1"}, "[4]": {"test_system": "RXRa DBDmut IVT, anti-RXR (DBD mutation: RXRa K156A/R161A, NR concentration 90 nM)", "method_in_brief": "as §1"}, "[5]": {"test_system": "RXRa homodimer (NR concentration 180 nM)", "method_in_brief": "as §1"}, "[6]": {"test_system": "THRa:RXRa (NR concentration 90 nM, RXRa partner concentration 90 nM)", "method_in_brief": "as §1"}, "[7]": {"test_system": "THRa homodimer (NR concentration 90 nM)", "method_in_brief": "as §1"}, "[8]": {"test_system": "VDR homodimer (NR concentration 270 nM)", "method_in_brief": "as §1"}}, "data": [{"sequence": "AGAATGAGGTTACCAAAGATCAGTGAAACGCTTG", "values": [{"measurement": "PBM binding z-score", "setting": "[1]", "result": 0.66}, {"measurement": "PBM binding z-score", "setting": "[2]", "result": 2.09}, {"measurement": "PBM binding z-score", "setting": "[3]", "result": 1.51}, {"measurement": "PBM binding z-score", "setting": "[4]", "result": 1.14}, {"measurement": "PBM binding z-score", "setting": "[5]", "result": 2.67}, {"measurement": "PBM binding z-score", "setting": "[6]", "result": 2.65}, {"measurement": "PBM binding z-score", "setting": "[7]", "result": 0.639}, {"measurement": "PBM binding z-score", "setting": "[8]", "result": 0.206}]}, {"sequence": "AGTCAAAGTTCACGAGGTAACGTAAGATTCAGCT", "values": [{"measurement": "PBM binding z-score", "setting": "[1]", "result": 4.91}, {"measurement": "PBM binding z-score", "setting": "[2]", "result": 6.34}, {"measurement": "PBM binding z-score", "setting": "[3]", "result": 7.02}, {"measurement": "PBM binding z-score", "setting": "[4]", "result": 4.45}, {"measurement": "PBM binding z-score", "setting": "[5]", "result": 6.24}, {"measurement": "PBM binding z-score", "setting": "[6]", "result": 3.61}, {"measurement": "PBM binding z-score", "setting": "[7]", "result": 1.34}, {"measurement": "PBM binding z-score", "setting": "[8]", "result": 3.84}]}, {"sequence": "CGAACTAGGACATCCAGGACAGTGAATACATTGA", "values": [{"measurement": "PBM binding z-score", "setting": "[1]", "result": 0.243}, {"measurement": "PBM binding z-score", "setting": "[2]", "result": 0.252}, {"measurement": "PBM binding z-score", "setting": "[3]", "result": 0.695}, {"measurement": "PBM binding z-score", "setting": "[4]", "result": 0.592}, {"measurement": "PBM binding z-score", "setting": "[5]", "result": 0.0939}, {"measurement": "PBM binding z-score", "setting": "[6]", "result": 1.78}, {"measurement": "PBM binding z-score", "setting": "[7]", "result": 1.4}, {"measurement": "PBM binding z-score", "setting": "[8]", "result": 0.467}]}, {"sequence": "CATACCGGGTCAGCTAGGCCAGAGTAGGGACGGC", "values": [{"measurement": "PBM binding z-score", "setting": "[1]", "result": 2.34}, {"measurement": "PBM binding z-score", "setting": "[2]", "result": 3.47}, {"measurement": "PBM binding z-score", "setting": "[3]", "result": 3.83}, {"measurement": "PBM binding z-score", "setting": "[4]", "result": -0.0713}, {"measurement": "PBM binding z-score", "setting": "[5]", "result": 3}, {"measurement": "PBM binding z-score", "setting": "[6]", "result": 2.53}, {"measurement": "PBM binding z-score", "setting": "[7]", "result": 0.906}, {"measurement": "PBM binding z-score", "setting": "[8]", "result": 0.395}]}, {"sequence": "AGATTGAGGTTACCAAAGATCAGGGAAACGCTTG", "values": [{"measurement": "PBM binding z-score", "setting": "[1]", "result": 0.91}, {"measurement": "PBM binding z-score", "setting": "[2]", "result": 2.15}, {"measurement": "PBM binding z-score", "setting": "[3]", "result": 1.94}, {"measurement": "PBM binding z-score", "setting": "[4]", "result": 1.36}, {"measurement": "PBM binding z-score", "setting": "[5]", "result": 2.81}, {"measurement": "PBM binding z-score", "setting": "[6]", "result": 2.91}, {"measurement": "PBM binding z-score", "setting": "[7]", "result": 1}, {"measurement": "PBM binding z-score", "setting": "[8]", "result": 0.381}]}, {"sequence": "CCGAGTAGGTTACGACGGGGCATTCAGTGCGAAT", "values": [{"measurement": "PBM binding z-score", "setting": "[1]", "result": 0.791}, {"measurement": "PBM binding z-score", "setting": "[2]", "result": 0.882}, {"measurement": "PBM binding z-score", "setting": "[3]", "result": 0.746}, {"measurement": "PBM binding z-score", "setting": "[4]", "result": -0.202}, {"measurement": "PBM binding z-score", "setting": "[5]", "result": 0.769}, {"measurement": "PBM binding z-score", "setting": "[6]", "result": 2}, {"measurement": "PBM binding z-score", "setting": "[7]", "result": -0.61}, {"measurement": "PBM binding z-score", "setting": "[8]", "result": 0.32}]}, {"sequence": "CGTACTAGGTCAAAGGACAGTGAAAGGCGACGTA", "values": [{"measurement": "PBM binding z-score", "setting": "[1]", "result": 2.87}, {"measurement": "PBM binding z-score", "setting": "[2]", "result": 4.02}, {"measurement": "PBM binding z-score", "setting": "[3]", "result": 4.76}, {"measurement": "PBM binding z-score", "setting": "[4]", "result": 1.91}, {"measurement": "PBM binding z-score", "setting": "[5]", "result": 3.01}, {"measurement": "PBM binding z-score", "setting": "[6]", "result": 2.51}, {"measurement": "PBM binding z-score", "setting": "[7]", "result": 0.4}, {"measurement": "PBM binding z-score", "setting": "[8]", "result": 0.647}]}]}
